Molecules are shown by their SMILES. For some of these results: Measured potencies and affinities stand elsewhere.

Holding throughout (set-up): scale not given: direction of the effect not stated beside the values
Assay [1] concerns the target Protein translocase subunit SecA (Escherichia coli (strain K12)) (UniProt P10408). In words: Assay to Identify E. coli SecA ATPase Inhibitors. The class given is functional. The settings on record: 30 µM.
Assay [2] addresses T1, Ubiquitin-activating enzyme e1, putative (Leishmania donovani (strain BPK282A1)) (UniProt E9BSI1).
T1 sequence (whole entry): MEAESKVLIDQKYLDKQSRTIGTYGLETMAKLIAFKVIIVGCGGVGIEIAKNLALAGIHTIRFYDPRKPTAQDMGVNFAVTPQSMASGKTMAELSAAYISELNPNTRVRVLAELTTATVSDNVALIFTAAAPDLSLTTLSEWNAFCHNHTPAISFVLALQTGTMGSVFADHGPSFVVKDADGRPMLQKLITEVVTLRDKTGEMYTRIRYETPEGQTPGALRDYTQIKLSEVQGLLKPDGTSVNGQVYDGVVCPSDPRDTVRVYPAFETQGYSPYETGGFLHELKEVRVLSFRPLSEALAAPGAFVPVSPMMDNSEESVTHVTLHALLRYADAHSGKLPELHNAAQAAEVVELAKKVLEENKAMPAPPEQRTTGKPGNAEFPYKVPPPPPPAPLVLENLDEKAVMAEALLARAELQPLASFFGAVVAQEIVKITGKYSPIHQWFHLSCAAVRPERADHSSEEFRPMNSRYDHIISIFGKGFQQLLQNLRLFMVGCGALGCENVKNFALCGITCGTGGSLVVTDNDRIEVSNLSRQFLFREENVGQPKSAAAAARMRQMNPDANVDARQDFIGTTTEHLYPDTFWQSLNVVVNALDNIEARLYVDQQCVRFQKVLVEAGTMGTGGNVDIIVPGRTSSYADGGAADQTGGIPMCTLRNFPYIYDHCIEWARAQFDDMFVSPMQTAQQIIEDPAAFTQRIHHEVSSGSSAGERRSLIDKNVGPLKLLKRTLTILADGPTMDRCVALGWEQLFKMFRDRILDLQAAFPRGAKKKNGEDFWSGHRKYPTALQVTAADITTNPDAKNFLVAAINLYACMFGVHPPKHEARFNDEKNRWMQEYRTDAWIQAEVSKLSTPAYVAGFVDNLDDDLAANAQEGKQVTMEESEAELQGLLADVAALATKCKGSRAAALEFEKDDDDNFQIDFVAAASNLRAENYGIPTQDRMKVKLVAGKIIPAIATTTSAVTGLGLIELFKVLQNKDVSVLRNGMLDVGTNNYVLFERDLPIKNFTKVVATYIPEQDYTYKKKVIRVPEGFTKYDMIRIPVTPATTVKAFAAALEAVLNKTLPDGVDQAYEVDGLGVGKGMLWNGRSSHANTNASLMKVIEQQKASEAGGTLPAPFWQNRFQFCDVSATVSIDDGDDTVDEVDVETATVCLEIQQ
Nature of the assay: Leishmania donovani Ubiquitin Activating Enzyme (LdE1). It counts as functional. The settings on record: 30 µM.

For assay [3], the target named is AMP-activated protein kinase, AMPK (Homo sapiens) (UniProt P54646+O43741+P54619+Q9UGJ0+Q9Y478+Q13131+Q9UGI9). In words: AMP-dependent Kinase enzyme assay. An in vitro enzyme assay that detects ADP turnover that is directly proportional to AMPK activity. This uses naive AMPK that is activated during the assay with MK-8722. The class given is functional. The settings on record: 30 µM.

The target of assay [4] is Sialic acid-binding Ig-like lectin 9 (Homo sapiens) (UniProt Q9Y336). In words: Hs-Siglec9 ALPHAscreen SOP 20170721. Particulars: 10 µM.
The next assay deals with Trypanosoma cruzi. Nature of the assay: Trypanosoma cruzi phosphomannomutase and mannose-1-phosphate guanylyltransferase assay. The class given is functional. Particulars: 10 µM.
For assay [5], the target named is T2, Arginase-2, mitochondrial (Homo sapiens) (UniProt P78540).
T2 sequence (whole entry): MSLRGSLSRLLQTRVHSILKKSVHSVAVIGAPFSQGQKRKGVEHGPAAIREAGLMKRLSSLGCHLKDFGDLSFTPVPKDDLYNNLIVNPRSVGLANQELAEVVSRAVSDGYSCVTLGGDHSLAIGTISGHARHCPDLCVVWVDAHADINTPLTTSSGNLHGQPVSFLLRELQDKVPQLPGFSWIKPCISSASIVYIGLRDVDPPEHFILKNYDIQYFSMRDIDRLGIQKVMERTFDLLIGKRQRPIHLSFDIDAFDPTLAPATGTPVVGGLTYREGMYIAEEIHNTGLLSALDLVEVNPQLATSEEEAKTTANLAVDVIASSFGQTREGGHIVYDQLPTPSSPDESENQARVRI
In words: in vitro enzyme assay to detect the production of urea directly proportional to the activity of Arginase II. Also: in the data most compounds retested in dose-response had high values. The settings on record: 33.3 µM. The class given is functional.

Assay [6] has as its target T3, Proteasome subunit beta (Trypanosoma cruzi) (UniProt O96673).
T3 sequence (whole entry): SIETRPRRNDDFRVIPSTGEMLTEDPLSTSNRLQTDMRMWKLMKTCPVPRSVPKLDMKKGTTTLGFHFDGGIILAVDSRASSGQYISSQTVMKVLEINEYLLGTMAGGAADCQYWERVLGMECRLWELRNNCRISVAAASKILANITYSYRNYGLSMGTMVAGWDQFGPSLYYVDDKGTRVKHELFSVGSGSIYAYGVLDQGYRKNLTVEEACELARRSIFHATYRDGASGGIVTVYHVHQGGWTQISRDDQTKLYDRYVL
Nature of the assay: Trypanosoma cruzi proteasome chymotrypsin-like activity (TcProtChymo) assay. Also: in the data most compounds retested in dose-response had high values. The class given is functional. The settings on record: 9.37 µM.

For another assay, the species on record is Homo sapiens. Nature of the assay: To identify inhibition of the IFN signalling (Jak-Stat) pathway via expression of an eGFP reporter gene under the control of an IFN-stimulated response element (ISRE) containing MxA promoter. It counts as functional. Particulars: 30 µM. For orientation: Reporter assays use an easily measured gene product as a stand-in for the process of interest.

Assay [7] addresses T4, Tyrosyl-tRNA synthetase, putative (Trypanosoma cruzi (strain CL Brener)) (UniProt Q4DSP6).
T4 sequence (whole entry): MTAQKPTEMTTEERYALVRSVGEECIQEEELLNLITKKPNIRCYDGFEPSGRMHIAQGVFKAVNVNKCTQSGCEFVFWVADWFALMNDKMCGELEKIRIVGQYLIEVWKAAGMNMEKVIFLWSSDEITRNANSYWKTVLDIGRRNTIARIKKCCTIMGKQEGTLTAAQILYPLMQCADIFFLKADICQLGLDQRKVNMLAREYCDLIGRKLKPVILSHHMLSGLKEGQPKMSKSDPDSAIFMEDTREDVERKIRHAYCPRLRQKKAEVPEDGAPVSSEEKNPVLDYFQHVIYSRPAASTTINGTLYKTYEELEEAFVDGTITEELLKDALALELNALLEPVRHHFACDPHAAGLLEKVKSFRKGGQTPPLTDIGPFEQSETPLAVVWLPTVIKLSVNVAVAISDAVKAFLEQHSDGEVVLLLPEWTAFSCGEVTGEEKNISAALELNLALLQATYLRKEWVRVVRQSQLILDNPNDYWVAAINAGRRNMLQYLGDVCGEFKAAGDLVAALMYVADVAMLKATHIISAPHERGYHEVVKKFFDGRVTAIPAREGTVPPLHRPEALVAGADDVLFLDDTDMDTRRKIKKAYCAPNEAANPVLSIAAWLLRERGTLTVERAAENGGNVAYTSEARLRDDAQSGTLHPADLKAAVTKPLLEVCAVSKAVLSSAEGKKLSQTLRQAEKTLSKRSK
Nature of the assay: Trypanosoma cruzi tyrosyl tRNA synthetase (TcYRS) _High Tyrosine SOP. Also: in the data most compounds retested in dose-response had high values. The class given is functional. The settings on record: 30 µM.

In assay [8] the target is T4, Tyrosyl-tRNA synthetase, putative (Trypanosoma cruzi (strain CL Brener)). Nature of the assay: Trypanosoma cruzi tyrosyl tRNA synthetase (TcYRS) SOP. Particulars: 30 µM. It counts as functional.
Assay [9] deals with Chromo domain-containing protein 1 (Saccharomyces cerevisiae (strain ATCC 204508 / S288c) (Baker's yeast)) (UniProt P32657). In words: ScCHD-1 Enzyme Inhibition Assay. Also: in the data most compounds retested in dose-response had high values. It counts as functional. The settings on record: 30 µM.
Sequence of Chromo domain-containing protein 1 (Saccharomyces cerevisiae (strain ATCC 204508 / S288c) (Baker's yeast)) (P32657 whole entry, the tested form may be a part): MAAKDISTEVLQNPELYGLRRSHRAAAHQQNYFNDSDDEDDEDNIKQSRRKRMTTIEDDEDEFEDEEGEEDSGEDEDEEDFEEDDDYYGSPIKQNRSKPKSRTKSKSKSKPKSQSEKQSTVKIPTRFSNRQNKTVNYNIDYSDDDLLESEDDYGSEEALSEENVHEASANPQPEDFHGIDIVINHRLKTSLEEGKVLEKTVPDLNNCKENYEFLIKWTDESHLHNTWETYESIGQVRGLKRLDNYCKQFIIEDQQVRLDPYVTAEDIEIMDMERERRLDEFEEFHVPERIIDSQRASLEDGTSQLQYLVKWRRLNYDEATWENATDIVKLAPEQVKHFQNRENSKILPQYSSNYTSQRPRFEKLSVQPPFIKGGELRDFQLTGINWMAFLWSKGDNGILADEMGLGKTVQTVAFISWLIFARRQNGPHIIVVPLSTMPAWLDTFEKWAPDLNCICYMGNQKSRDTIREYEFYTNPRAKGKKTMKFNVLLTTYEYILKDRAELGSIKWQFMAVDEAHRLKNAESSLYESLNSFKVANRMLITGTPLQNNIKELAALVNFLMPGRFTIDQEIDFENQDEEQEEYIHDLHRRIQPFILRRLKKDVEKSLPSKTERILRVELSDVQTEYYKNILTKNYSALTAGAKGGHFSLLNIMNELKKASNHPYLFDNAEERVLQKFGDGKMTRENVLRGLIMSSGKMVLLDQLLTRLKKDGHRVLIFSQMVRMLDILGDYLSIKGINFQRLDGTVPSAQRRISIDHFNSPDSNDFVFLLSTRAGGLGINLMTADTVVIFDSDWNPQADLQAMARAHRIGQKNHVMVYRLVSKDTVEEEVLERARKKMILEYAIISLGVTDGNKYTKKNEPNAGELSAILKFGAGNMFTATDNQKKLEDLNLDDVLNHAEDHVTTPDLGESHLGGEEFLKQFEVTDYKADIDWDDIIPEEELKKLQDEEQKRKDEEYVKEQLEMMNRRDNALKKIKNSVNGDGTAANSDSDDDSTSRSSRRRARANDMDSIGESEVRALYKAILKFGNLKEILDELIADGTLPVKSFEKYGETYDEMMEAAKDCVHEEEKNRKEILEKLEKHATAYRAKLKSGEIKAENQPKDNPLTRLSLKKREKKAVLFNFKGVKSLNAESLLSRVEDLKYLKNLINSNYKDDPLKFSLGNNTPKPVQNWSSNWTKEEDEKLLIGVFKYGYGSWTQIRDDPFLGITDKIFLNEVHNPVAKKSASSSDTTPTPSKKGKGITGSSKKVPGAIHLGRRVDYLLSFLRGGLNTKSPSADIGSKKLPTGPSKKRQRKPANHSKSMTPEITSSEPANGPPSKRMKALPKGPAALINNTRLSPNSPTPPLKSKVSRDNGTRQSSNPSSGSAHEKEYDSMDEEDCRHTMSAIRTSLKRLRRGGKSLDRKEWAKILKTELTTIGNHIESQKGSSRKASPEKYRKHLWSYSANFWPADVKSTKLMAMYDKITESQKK

Sequence of Sialic acid-binding Ig-like lectin 9 (Homo sapiens) (Q9Y336 whole entry): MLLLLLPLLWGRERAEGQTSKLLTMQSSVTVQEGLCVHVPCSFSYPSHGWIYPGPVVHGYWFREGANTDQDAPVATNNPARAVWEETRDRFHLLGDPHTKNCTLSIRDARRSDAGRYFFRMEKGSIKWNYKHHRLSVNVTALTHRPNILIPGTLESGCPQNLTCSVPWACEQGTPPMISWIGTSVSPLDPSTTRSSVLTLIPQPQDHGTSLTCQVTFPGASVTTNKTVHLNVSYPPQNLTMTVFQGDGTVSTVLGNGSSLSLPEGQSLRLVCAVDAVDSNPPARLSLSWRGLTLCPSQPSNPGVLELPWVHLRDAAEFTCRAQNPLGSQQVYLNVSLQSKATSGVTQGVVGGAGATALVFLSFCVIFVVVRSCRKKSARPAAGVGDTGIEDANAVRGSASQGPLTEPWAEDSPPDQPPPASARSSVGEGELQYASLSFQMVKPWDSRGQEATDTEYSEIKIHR
Sequence of Protein translocase subunit SecA (Escherichia coli (strain K12)) (P10408 whole entry): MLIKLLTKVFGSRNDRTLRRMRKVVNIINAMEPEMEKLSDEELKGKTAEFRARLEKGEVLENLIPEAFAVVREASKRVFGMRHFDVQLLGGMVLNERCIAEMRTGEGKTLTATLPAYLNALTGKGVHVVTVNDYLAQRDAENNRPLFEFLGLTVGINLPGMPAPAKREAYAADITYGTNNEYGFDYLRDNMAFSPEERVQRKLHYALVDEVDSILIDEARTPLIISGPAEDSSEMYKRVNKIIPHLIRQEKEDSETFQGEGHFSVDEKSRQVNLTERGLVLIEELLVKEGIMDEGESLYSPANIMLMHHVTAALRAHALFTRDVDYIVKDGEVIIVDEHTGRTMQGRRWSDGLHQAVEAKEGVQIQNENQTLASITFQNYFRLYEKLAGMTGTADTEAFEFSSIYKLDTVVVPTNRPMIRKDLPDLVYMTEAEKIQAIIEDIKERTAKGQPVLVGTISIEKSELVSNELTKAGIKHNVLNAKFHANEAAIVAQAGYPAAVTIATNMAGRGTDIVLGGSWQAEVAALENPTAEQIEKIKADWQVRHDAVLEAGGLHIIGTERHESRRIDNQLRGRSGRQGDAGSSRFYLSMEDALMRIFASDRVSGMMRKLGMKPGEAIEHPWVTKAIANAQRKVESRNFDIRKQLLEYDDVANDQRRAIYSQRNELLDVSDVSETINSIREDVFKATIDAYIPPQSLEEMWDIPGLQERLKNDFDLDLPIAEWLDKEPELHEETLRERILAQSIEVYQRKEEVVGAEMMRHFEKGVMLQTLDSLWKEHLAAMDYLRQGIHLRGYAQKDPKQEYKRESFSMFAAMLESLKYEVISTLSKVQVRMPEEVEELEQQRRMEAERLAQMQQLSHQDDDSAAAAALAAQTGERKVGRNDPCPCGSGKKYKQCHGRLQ

Regarding `Cc1noc2ncc(C(=O)N3CCCC3c3ccncc3)cc12` (stereo unspecified), the Percent Effect was -7.65% in assay [1]; 20.2% in assay [2]; -6.44% in assay [3]; 0.762% in assay [4]; 10.1% with Trypanosoma cruzi; -3.42% in [5]. In addition, the Percent Effect is 17.4% in assay [6]; 21.9% in the assay filed under Homo sapiens; 5.42% in assay [7]; 24.1% in [8]; -9.53% in assay [9].

As for `Cc1cccc2nc(C(=O)N3CCC(Nc4cccnn4)CC3)cn12`, the Percent Effect in assay [1] was -4.19%; in [2], 5.2%; in assay [3], 2.91%; in [4], 37.9%; with Trypanosoma cruzi, -0.0979%; in [5] it was -1.47%. Also, the Percent Effect in assay [6] is 8.16%; in the assay filed under Homo sapiens, 3.1%; in [7] it was 0%; in assay [8], 9.41%; in assay [9] it was -18.7%.

For `CCNC(=O)N1CCCC(c2noc(CC)n2)C1` (stereo unspecified), the Percent Effect in [1] is -3.36%; in assay [2], 13%; in [3], 3.81%; in assay [4] it was 9.2%; with Trypanosoma cruzi it was 4.6%; in assay [5], 3.16%. Besides, the Percent Effect is 5.09% in assay [6]; 7.39% in the assay listed under Homo sapiens; 5.71% in [7]; 11.8% in assay [8]; -13.2% in assay [9].

In the case of `CCN(CC)S(=O)(=O)N1CCCC(c2cccc(C(=O)O)c2)C1` (stereo unspecified), the Percent Effect in [1] is -3.72%; in assay [2] it was 16.2%; in assay [3], -6.67%; in assay [4] it was 19.8%; with Trypanosoma cruzi, 6.56%; in assay [5], 0.952%. In addition, the Percent Effect in assay [6] was 10.9%; in the assay filed under Homo sapiens it was 5.56%; in [7], 6.88%; in [8], 17.1%; in assay [9], -5.44%.

On to `Cc1ccsc1CN(Cc1ccccn1)CC(C)C`, for which the Percent Effect in assay [1] is -2.24%; in [2], 1.39%; in assay [3], -11.5%; in assay [4], 11.7%; in the assay on Trypanosoma cruzi, 4.76%; in assay [5], 8.39%. Further, the Percent Effect was 8.95% in assay [6]; -27.8% in the assay listed under Homo sapiens; 7.37% in assay [7]; 7.69% in assay [8]; -1.62% in assay [9].

As to `CCN(CC)CCNC(=O)c1ccn(COc2cc(C)cc(C)c2)n1`, the Percent Effect in assay [1] is -1.61%; in assay [2], 9.33%; in [3], 0.388%; in assay [4] it was 2.31%; with Trypanosoma cruzi it was -0.197%; in assay [5] it was -8.28%. Moreover, the Percent Effect was 21.4% in [6]; 0.95% in the assay filed under Homo sapiens; 6.35% in assay [7]; 15.4% in assay [8]; -9.92% in assay [9].

For `CC(C)c1nnc(NC(=O)NCc2ccc(CO)c(F)c2)s1`, the Percent Effect in assay [1] is -5.17%; in assay [2] it was 11.4%; in assay [3] it was -2.17%; in [4] it was -0.945%; in the assay on Trypanosoma cruzi it was -1.95%; in assay [5], 3.66%. Moreover, the Percent Effect in assay [6] is 11.8%; in the assay listed under Homo sapiens, 26.1%; in [7], -5.21%; in assay [8], -2.53%; in assay [9] it was -11.2%.

With `COc1ccc(COCC(O)CNC(=O)c2cc(C)cc(C)c2)cc1` (stereo unspecified), the Percent Effect in assay [1] is -3.84%; in assay [2] it was 13.9%; in assay [3] it was 0.387%; in assay [4], -0.514%; in the assay with Trypanosoma cruzi, 0.718%; in [5], -4.09%. The Percent Effect was 9.95% in assay [6]; 9.63% in the assay filed under Homo sapiens; 4.17% in assay [7]; 17.7% in [8]; -15.9% in assay [9].

Regarding `CC(NC1(CNC(=O)C(C)(C)C#N)CCOCC1)c1ccccc1` (stereo unspecified), the Percent Effect in [1] was -11.4%; in assay [2], 0%; in [3], -1.47%; in [4], -3.49%; in the assay on Trypanosoma cruzi, -3.03%; in assay [5] it was -1.74%. The Percent Effect was 4.89% in assay [6]; 7% in the assay listed under Homo sapiens; -7.53% in [7]; -3.7% in assay [8]; -3.14% in assay [9].

For the compound `CC1CCCN(Cc2coc(-c3cccc(F)c3)n2)C1` (stereo unspecified), the Percent Effect in [1] was -5.97%; in assay [2] it was 2.6%; in assay [3], 8.2%; in [4], 7.31%; in the assay on Trypanosoma cruzi, 1.31%; in assay [5], 2.49%. For the same compound, the Percent Effect in [6] was -0.507%; in the assay listed under Homo sapiens it was 3.77%; in assay [7] it was 5.83%; in assay [8], 2.44%; in [9], 0.197%.

On to `COc1c(CNCc2ccc(CN(C)C)cc2)c(C(C)C)nn1C`, for which the Percent Effect is 2.77% in assay [1]; -5.26% in assay [2]; 5.16% in [3]; 1.34% in [4]; -1.5% with Trypanosoma cruzi; 3.45% in assay [5]. Also, the Percent Effect in assay [6] was 2.34%; in the assay listed under Homo sapiens, 11.8%; in assay [7], -0.49%; in [8], 4.88%; in [9], -1.54%.

(Values after ChEMBL document CHEMBL3988442, “University of Dundee, Small-Polar-MMV Screening Library” (2021).)
